This is an account of results in PubChem BioAssay (NCATS).

Results filed as inconclusive are left out. Values without a mark were called inactive. This is one part of the list. Active and inactive are the calls of the source. The call rests on the fitted dose curve; in most records, active means well fitted curve in the direction sought with a large enough effect; inconclusive means small, poorly fitted or top-dose-only effect, or another doubt; inactive means no such curve, though single readings can be large; an effect the other way counts as inactive or inconclusive.

In test [1] the target is Rap guanine nucleotide exchange factor 3 (Homo sapiens) (UniProt O95398). Description: Confirmatory qHTS for agonist of cAMP-regulated guanine nucleotide exchange factor 3 (EPAC1) (AID 1645881).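 Further: EPAC1 catalysed release of BODIPY-GDP from Rap1B seen as fluorescence loss; 100% = effect of cAMP agonist control; nearly all actives have a fitted effect of over 75% in size.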
The target of test [2] is Rap guanine nucleotide exchange factor 4 (Homo sapiens) (UniProt Q8WZA2). Description: Confirmatory qHTS for agonist of cAMP-regulated guanine nucleotide exchange factor 4 (EPAC2) (AID 1645884).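 Further: nucleotide exchange releases bodipy-GDP from Rap1 and this lowers its fluorescence; on the % scale 0 is the no-effect control and ±100 the full control effect; nearly all actives have a fitted effect of over 65% in size.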
Test [3] has the same target. Description: Confirmatory qHTS for antagonist of cAMP-regulated guanine nucleotide exchange factor 4 (EPAC2) (AID 1645885). Further: on the % scale 0 is the no-effect control and ±100 the full control effect; nearly all actives have a fitted effect of over 25% in size. In general terms: qHTS replaces the single test concentration by a dilution series.
In test [4] the target is Rap guanine nucleotide exchange factor 3 (Homo sapiens) (UniProt O95398). Description: Counterscreen qHTS for antagonist of cAMP-regulated guanine nucleotide exchange factor 3 (EPAC1) (AID 1645888).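 Further: fluorescence loss as bound BODIPY-GDP is released from Rap1B; % of control where 0% means no effect.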 The method, boiled down:
(§1)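 Rap1B–BODIPY-GDP (250 nM) with 50 uM GDP; compounds pin-transferred to 9.74 nM–152 uM final (activator) or from 7.32 nM upwards (inhibitor). Fluorescence Ex/Em 480/540 nm read at 5 and 30 min, then after adding cAMP or buffer, at room temperature.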

The target is the same in test [5]. Description: Counterscreen qHTS for agonist of cAMP-regulated guanine nucleotide exchange factor 3 (EPAC1) (AID 1645889). Further: % of control where 0% means no effect; nearly all actives have a fitted effect of over 40% in size. The method, boiled down:
as §1
In general terms: The purpose of a counterscreen is to sort out artefacts and off-target activity.

For test [6], the target named is Tumor susceptibility gene 101 protein (Homo sapiens) (UniProt Q99816). Description: qHTS Assay for Iinhibitors of HIV-1 Budding by Blocking the Interaction of PTAP/TSG101: Hit Validation (AID 651600). Further: potency means the concentration at half of the fitted maximal effect; nearly all actives have a fitted effect of over 70% in size. Put shortly:
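Fluorescence polarization binding assay: Tsg101 binding domain (10 uM final) pre-dispensed with compounds, then FITC-labeled PTAP-motif peptide (50 nM final) added; 20 min at r.t. in HEPES pH 7.5 buffer with NaCl, Tween 20, EDTA, TCEP.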

Test [7] deals with Vitamin D3 receptor (Homo sapiens) (UniProt P11473). Description: qHTS for Inhibitors of the vitamin D receptor (VDR): Hit Validation in Primary Screen (AID 602199). Further: potency means the concentration at half of the fitted maximal effect. Conditions: VDR-coactivator inhibition assay, qHTS confirmation. Put shortly: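 Fluorescence polarization (Ex 620/Em 688 nm) of Alexa 647-SRC2-3 peptide with 800 nM VDR and 5 uM LG19078. Compounds at several concentrations, 2 h at room temperature.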

Test [8] shares this target. The experiment in a line: qHTS for Inhibitors of the vitamin D receptor (VDR): Hit Validation using a Fluorescein Assay (AID 602200). Further: potency means the concentration at half of the fitted maximal effect. Conditions: VDR-coactivator binding, fluorescein fluorescence polarization. The method, boiled down:
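Fluorescence polarization: 1.5 uM VDR-LBD, 5 uM LG19078 and 5 nM fluorescein-labeled SRC2-3 peptide (final) with compounds, 2 h at room temperature. Read at Ex 495/Em 520 nm; peptide-only wells served as control.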

Test [9] has the same target. Description: qHTS for Inhibitors of the vitamin D receptor (VDR): Hit Validation using a Beta-Lactamase Assay (AID 602202). Further: potency means the concentration at half of the fitted maximal effect. The method, boiled down: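 Stably transfected HEK293 cells expressing VDR-GAL4 DNA-binding domain fusion with UAS-driven beta-lactamase reporter, activated by agonist LG190178; compounds incubated 18 h, then FRET beta-lactam substrate 2 h; cleaved substrate read at 447 nm emission.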

The nature of test [10]: qHTS for Inhibitors of the vitamin D receptor (VDR): Hit Validation using a Cytotoxicity Assay (AID 602204).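 Further: cells co-treated with VDR agonist LG190178 at 300 nM; potency means the concentration at half of the fitted maximal effect; nearly all actives have a fitted effect of over 75% in size.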 Put shortly: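 Cells were seeded at 20,000 per well and left 4 hours before compound addition. After 18 hours of exposure, an ATP-detecting luminescent reagent was added, and luminescence was read 30 minutes later. Cycloheximide at high concentration and DMSO served as controls.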

A short description of test [11]: qHTS for Inhibitors of the vitamin D receptor (VDR): Hit Validation using a Texas Red Assay (AID 602201). Further: on the % scale 0 is the no-effect control and ±100 the full control effect. Put shortly: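 Fluorescence polarization with 1.5 uM VDR-LBD, LG19078 and 7 nM Texas Red (final). After 2 hours at ambient temperature, read at Ex 595 nm/Em 615 nm.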
The target of test [12] is DNA polymerase eta (Homo sapiens) (UniProt Q9Y253). The experiment in a line: qHTS for Inhibitors of Polymerase Eta: Confirmatory Assay for Cherry-picked Compounds (AID 720502). Further: potency means the concentration at half of the fitted maximal effect. As to conditions: Pol eta primer extension, TAMRA/BHQ fluorescence, 10 min. The method, boiled down:
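Human Pol eta at 10 nM was preincubated with compound for 15 min at room temperature. Reaction was started with TAMRA/BHQ-2-labelled primer-template substrate (50 nM final), with fluorescence read at 0 and 10 min (ex 525, em 598 nm).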

The target of test [13] is Tyrosyl-DNA phosphodiesterase 1 (Homo sapiens) (UniProt Q9NUW8). Description: Confirmation Assay for Inhibitors of Tyrosyl-DNA Phosphodiesterase (TDP1) (AID 489007). Further: potency means the concentration at half of the fitted maximal effect; nearly all actives have a fitted effect of over 40% in size. Conditions: recombinant human TDP1 enzymatic activity, dose-response. Put shortly: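 Recombinant E. coli-expressed Tdp1 (1 nM final) was preincubated with compounds 15 min at room temperature, then reacted 5 min with 15 nM 5'-biotin/3'-phosphotyrosine-FITC DNA substrate; cleavage read as loss of AlphaScreen signal (10 ug/ml beads, 10 min).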
Tyrosyl-DNA phosphodiesterase 1 (Homo sapiens), sequence (Q9NUW8 whole entry, looked up): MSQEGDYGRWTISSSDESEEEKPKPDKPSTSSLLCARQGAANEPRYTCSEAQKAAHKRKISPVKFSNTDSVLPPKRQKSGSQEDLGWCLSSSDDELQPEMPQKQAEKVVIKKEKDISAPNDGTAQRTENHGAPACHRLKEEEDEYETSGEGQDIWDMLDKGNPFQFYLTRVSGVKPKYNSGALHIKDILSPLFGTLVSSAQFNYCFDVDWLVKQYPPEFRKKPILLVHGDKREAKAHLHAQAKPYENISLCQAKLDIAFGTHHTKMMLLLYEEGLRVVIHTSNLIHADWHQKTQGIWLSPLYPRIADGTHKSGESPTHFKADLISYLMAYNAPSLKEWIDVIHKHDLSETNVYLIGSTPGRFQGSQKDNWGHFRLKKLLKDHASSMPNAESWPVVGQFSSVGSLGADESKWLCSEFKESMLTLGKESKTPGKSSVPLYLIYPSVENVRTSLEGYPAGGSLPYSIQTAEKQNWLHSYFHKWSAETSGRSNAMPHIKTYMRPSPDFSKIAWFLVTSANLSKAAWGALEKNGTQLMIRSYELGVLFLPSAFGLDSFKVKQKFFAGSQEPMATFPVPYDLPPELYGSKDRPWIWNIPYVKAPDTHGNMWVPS

Vitamin D3 receptor (Homo sapiens), sequence (P11473 whole entry, looked up): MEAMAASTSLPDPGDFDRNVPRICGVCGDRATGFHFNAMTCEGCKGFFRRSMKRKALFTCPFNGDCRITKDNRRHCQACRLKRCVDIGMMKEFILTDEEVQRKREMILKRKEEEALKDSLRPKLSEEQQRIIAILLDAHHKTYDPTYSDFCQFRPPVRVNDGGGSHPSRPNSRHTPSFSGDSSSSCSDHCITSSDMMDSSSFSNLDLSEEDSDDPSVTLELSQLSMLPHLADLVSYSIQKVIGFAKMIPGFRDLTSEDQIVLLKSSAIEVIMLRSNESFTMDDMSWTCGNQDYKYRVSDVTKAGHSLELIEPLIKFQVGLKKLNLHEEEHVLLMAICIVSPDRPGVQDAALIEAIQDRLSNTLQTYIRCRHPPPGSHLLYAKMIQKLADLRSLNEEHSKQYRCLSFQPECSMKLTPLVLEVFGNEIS
Rap guanine nucleotide exchange factor 4 (Homo sapiens), sequence (Q8WZA2 whole entry, looked up): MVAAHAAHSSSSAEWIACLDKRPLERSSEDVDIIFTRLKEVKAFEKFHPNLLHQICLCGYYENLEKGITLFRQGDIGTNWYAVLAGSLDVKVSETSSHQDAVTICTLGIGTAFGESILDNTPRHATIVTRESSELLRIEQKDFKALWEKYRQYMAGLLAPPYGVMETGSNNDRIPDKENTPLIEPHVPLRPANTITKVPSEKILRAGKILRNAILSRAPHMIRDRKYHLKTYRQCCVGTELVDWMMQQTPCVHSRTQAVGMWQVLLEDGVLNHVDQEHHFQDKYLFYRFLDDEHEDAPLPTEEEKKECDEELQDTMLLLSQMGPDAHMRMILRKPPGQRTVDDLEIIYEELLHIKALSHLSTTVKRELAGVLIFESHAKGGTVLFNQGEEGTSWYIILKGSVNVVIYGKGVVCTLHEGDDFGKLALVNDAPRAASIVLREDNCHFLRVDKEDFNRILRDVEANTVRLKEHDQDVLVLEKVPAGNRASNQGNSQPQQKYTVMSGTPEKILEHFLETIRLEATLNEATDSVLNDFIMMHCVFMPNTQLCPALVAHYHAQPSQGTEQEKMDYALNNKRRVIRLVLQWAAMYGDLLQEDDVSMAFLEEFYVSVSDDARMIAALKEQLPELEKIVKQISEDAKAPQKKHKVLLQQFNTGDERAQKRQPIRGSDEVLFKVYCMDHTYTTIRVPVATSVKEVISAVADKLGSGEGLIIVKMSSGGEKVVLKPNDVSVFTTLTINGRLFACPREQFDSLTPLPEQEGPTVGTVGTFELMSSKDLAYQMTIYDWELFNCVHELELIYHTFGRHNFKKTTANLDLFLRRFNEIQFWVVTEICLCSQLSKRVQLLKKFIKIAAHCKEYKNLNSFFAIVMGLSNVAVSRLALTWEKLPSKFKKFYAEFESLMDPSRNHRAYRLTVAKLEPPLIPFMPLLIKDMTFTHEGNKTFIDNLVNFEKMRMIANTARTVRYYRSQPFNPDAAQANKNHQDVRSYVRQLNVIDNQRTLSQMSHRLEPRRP
Rap guanine nucleotide exchange factor 3 (Homo sapiens), sequence (O95398 whole entry, looked up): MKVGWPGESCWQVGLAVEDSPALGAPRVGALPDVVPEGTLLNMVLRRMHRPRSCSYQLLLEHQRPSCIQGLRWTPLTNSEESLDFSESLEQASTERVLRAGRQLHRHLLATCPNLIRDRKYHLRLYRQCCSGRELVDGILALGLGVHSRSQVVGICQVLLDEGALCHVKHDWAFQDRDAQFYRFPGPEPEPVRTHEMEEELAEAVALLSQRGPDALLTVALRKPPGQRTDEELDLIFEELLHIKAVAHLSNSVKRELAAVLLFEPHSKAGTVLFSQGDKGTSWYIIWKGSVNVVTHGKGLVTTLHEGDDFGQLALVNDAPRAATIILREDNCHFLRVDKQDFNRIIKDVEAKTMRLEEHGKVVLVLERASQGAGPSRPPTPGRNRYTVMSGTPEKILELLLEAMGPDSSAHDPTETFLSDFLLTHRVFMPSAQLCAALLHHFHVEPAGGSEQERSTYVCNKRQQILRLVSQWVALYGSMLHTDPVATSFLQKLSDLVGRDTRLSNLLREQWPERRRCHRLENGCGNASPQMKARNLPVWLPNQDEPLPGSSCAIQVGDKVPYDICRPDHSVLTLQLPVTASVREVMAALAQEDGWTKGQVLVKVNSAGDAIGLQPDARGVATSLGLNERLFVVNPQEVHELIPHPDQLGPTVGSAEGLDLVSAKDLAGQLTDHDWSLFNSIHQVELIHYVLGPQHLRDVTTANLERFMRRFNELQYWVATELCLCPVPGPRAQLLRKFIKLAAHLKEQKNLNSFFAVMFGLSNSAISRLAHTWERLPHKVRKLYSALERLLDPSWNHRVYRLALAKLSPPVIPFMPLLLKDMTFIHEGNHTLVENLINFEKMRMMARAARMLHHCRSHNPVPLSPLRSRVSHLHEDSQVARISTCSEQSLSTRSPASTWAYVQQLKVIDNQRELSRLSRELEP
Tumor susceptibility gene 101 protein (Homo sapiens), sequence (Q99816 whole entry, looked up, the tested form may be a part): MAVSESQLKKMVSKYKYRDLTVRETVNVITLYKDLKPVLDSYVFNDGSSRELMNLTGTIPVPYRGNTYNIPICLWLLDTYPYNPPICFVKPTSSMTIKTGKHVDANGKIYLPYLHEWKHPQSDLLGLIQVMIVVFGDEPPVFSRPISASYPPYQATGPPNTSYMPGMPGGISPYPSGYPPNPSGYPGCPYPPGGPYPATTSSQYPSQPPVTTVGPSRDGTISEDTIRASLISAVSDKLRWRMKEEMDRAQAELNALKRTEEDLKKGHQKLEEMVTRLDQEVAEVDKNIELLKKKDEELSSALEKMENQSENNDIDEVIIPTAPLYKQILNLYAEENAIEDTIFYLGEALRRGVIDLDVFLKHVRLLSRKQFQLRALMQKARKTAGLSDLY
DNA polymerase eta (Homo sapiens), sequence (Q9Y253 whole entry, looked up): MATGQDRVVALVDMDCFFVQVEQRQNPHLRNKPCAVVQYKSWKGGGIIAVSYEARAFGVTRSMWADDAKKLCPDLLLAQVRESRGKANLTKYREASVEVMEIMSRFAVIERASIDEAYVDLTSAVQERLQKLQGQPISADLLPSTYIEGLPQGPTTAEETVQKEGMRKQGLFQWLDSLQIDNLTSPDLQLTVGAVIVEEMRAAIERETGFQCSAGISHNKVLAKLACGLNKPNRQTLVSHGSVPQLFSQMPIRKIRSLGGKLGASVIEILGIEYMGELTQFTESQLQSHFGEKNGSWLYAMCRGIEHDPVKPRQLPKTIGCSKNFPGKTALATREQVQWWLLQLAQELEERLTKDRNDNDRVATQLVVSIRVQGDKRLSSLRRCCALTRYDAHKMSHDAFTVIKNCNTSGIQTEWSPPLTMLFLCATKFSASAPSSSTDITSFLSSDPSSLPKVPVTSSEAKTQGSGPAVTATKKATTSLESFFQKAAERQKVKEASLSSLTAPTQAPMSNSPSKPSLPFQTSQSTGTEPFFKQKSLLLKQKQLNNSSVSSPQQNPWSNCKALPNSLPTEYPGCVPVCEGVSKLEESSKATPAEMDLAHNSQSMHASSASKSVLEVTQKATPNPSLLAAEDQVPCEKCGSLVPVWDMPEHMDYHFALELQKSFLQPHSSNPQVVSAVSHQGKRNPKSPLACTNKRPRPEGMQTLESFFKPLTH

In the case of `COc1ccc(CCn2c(=N)c(C(=O)NC3CCCCC3)cc3c(=O)n4ccccc4nc32)cc1`, the Potency result in test [1], in test [2], in test [3], in test [4] and in test [5] was “inactive” in each case.
Turning to `CCOC(=O)c1cc2n(c1/N=C/N(C)C)-c1ccccc1C2=O`, in test [6], the Potency was 5.8 µM (active). The Potency entry in test [1] and in test [3] was “inactive” throughout. Besides, the activation in test [2] was 6.24% [at 17.1 µM, percent relative to cAMP agonist control]. Further, the activity change, negative = inhibition in test [4] is 1.53% [at 30.8 µM].
On to `O=C(Nc1ccccc1Cl)/C(Cl)=C(\Cl)S(=O)c1ccccc1` (stereo not given), for which the Potency was 3.36 µM (active) in [7], 3.16 µM (active) in test [8], 3.66 µM (active) in test [9] and 20.6 µM (active) in test [10]. The Potency entry in test [1], in [2], in test [3], in test [4] and in test [5] was “inactive” in each case.
Turning to `Cc1ccc(-c2ccc(CN3C(CC(C)C)C(=O)N(Cc4cn(CCC5OCCO5)nn4)CCS3(=O)=O)cc2)cc1` (stereo not given), the Potency entry in test [1], in [2], in test [3], in test [4] and in [5] was “inactive” each time.
For `CCCCOc1cccc(C2C(C(=O)c3ccc(C)o3)=C(O)C(=O)N2c2nnc(C)s2)c1` (stereo not given), the Potency result in test [1], in test [2], in test [3], in test [4] and in test [5] was “inactive” in each case.
For `CCN=C1S/C(=C\c2ccc(-c3cccc(C(=O)O)c3)o2)C(=O)N1CC`, the Potency result in test [1], in [2], in test [3], in [4] and in [5] was “inactive” throughout.
Regarding `O=C1C(Cl)=C(NS(=O)(=O)c2ccc([N+](=O)[O-])cc2)C(=O)c2ccccc21`, the Potency entry in [11], in [1] and in test [3] was “inactive” in each case. Moreover, in [2], the activation is 8.93% [at 17.1 µM, percent relative to cAMP agonist control]. Also, the activity change, negative = inhibition in test [4] is 11.7% [at 30.8 µM].
On to `O=C(Nc1nc(-c2ccco2)c(-c2ccco2)s1)c1ccco1`, for which the Potency in test [12] was 26.9 µM (active). Also, the Potency result in test [1] and in test [3] was “inactive” throughout. For the same compound, in [2], the activation is 2.72% [at 17.1 µM, percent relative to cAMP agonist control]. Moreover, the activity change, negative = inhibition in test [4] was 0.168% [at 30.8 µM].
With `NS(=O)(=O)c1ccc(N=Nc2ccc(=O)[nH]c2O)cc1`, the Potency in [13] was 6.31 µM (active). The Potency result in test [1] and in test [3] was “inactive” throughout. Further, the activation is -0.407% [at 17.1 µM, percent relative to cAMP agonist control] in [2] and -0.888% [at 30.8 µM] in [5]. In addition, in [4], the activity change, negative = inhibition was -5.26% [at 30.8 µM].
